High-throughput results (PubChem BioAssay)
The list is not random: actives were taken first. Their share in the collection is about 1.8%.
SUMO HTRF inh: inhibitors of human SUMOylation (UBC9) | inhibition, % at 35 µM | hit rate 0.36% among 290,000 | HTRF SUMOylation assay, SAE1/SAE2 + UBC9, in vitro; in the data active means inhibition above about 50%, passing the limit was not always enough
Target sequence (P63279 whole entry, looked up): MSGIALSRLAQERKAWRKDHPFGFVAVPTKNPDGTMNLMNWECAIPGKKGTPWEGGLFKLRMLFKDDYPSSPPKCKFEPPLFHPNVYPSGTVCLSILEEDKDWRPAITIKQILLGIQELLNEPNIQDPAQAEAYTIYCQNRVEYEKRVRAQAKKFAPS
PHOSPHO1 inh: inhibitors of human PHOSPHO1 phosphatase; Q8TCT1; recombinant PHOSPHO1, absorbance phosphatase assay; inhibition, % at 13.3 µM; hit rate 1.1% among 290,000; AID 1565; in the data active means inhibition above about 60%
Target sequence (Q8TCT1 whole entry, looked up): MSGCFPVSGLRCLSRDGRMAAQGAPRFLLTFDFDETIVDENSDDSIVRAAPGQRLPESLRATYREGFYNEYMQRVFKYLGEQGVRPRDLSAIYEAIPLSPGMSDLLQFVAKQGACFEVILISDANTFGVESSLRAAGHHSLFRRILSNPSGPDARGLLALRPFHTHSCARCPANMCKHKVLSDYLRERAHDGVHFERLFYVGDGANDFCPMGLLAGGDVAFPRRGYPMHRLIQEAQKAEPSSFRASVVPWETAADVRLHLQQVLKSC
NadD inh: NadD (S. aureus) enzyme inhibition; purified NadD enzyme, colorimetric absorbance read-out; inhibition, % at 20 µM; hit rate 0.78% among 360,000; in the data active means inhibition above about 26%
pCIP destab: lowers stability of the mouse p/CIP coactivator protein | Q05BA5 | F442A p/CIP-EGFP cells, EGFP fluorescence, 16 h | decrease of EGFP signal, % at 10 µM | hit rate 0.01% among 290,000 | AID 1984;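 active means EGFP signal decrease of at least 30% at 10 µM or well 3 SD below plate mean, unless failing retest; inactive means the rest, including hits failing retest or dose response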
NadD conf: NadD (S. aureus) inhibition, single concentration confirmation. purified S. aureus NadD, colorimetric enzyme assay. inhibition, % at 20 µM. shares compounds with NadD inh. hit rate 13% among 2,000. AID 624309; in the data active means inhibition mostly above about 42%, no sharp cut-off; inactive means mostly below about 42%
Of the large screens only hits and unclear results are named; the others gave an inactive call (follow-up assays come after a bar, where shown).

CCOc1ccccc1/C=N/NC(=O)Cc1csc(Nc2cccc(C(F)(F)F)c2)n1	NadD inh 38 | NadD conf inactive
CC(C)(C)c1ccc(C(=O)N/C(=C\c2cccc([N+](=O)[O-])c2)C(=O)Nc2cccc(C(=O)O)c2)cc1	NadD inh 31 (no result: PHOSPHO1 inh) | NadD conf inactive
O=C(Nc1nc(C2C3CC4CC(C3)CC2C4)cs1)c1cc2cc([N+](=O)[O-])ccc2oc1=O (centres undefined)	NadD inh 35 | NadD conf inactive
Cc1cccc(N(CC(=O)NC2CCCC2)C(=O)c2cc3cc4cccc(C)c4nc3s2)c1C	NadD inh 40 | NadD conf inactive
COc1ccc(-c2cc(CNc3nc(NC(C)C)nc4cc(-c5ccccc5)sc34)on2)cc1	NadD inh 34 (no result: SUMO HTRF inh, PHOSPHO1 inh, pCIP destab) | NadD conf inactive
CCc1ccc(N2CC(C(=O)NC3CCCCC3C)CC2=O)cc1 (centres undefined)	none
COc1cc(C(=O)NCC(=O)OCc2ccc(F)cc2)cc(OC)c1OC	none (no result: SUMO HTRF inh, PHOSPHO1 inh, pCIP destab)
COCCNc1nc(-c2cc(C)n(CCc3ccc(OC)cc3)c2C)cs1	NadD inh 36 | NadD conf inactive
COc1ccccc1-c1cc(C(=O)N/N=C/C=C/c2ccccc2[N+](=O)[O-])c2ccccc2n1	NadD inh 38 | NadD conf inactive
Cc1ccc(C)c(N2CCN(C(=O)c3ccc(Cn4c(=S)[nH]c5ccc(N6CCOCC6)cc5c4=O)cc3)CC2)c1	NadD inh 30 | NadD conf inactive
Cc1cccc(N2CCN(C(=O)CCCCCn3c(=S)[nH]c4ccc(N5CCOCC5)cc4c3=O)CC2)c1C	NadD inh 46 | NadD conf inactive
COc1ccc(C(=O)NC2CCN(CC(=O)N3CCCCC3)CC2)cc1	none
COc1cc(C2C(C#N)=C(N)N(Nc3ccccc3)C3=C2C(=O)CC(C)(C)C3)ccc1OCc1cccc(F)c1 (centres undefined)	NadD inh 31 | NadD conf inactive
CC1=C(C(=O)N(C)C)CC(CC(=O)NCC2CCCCC2)C(=O)N1Cc1ccc(F)cc1 (centres undefined)	none (no result: SUMO HTRF inh, PHOSPHO1 inh, pCIP destab)
O=C(COC(=O)c1cccc(S(=O)(=O)N2CCOCC2)c1)NC1CCCCC1	none (no result: SUMO HTRF inh, PHOSPHO1 inh, pCIP destab)
CCOC(=O)N1CCC(NC(=O)c2sc3nc4n(c(=O)c3c2C)CCCC4)CC1	none
Cn1cc(CN2CCN(Cc3ccccc3)C(CCO)C2)c(-c2ccccc2)n1 (centres undefined)	none
COc1ccc(/C=N\NC(=O)c2ccccc2F)cc1COc1ccc(F)cc1	none
CCc1ccc(S(=O)(=O)Nc2nnc(N)s2)cc1	none
CC(=O)OCC(=O)N1N=C(c2ccc3ccccc3c2)CC1c1ccccc1 (centres undefined)	none
Cc1ccc(C(c2sc3ncnn3c2O)N2CCC(C)CC2)cc1 (centres undefined)	none
O=C(NCc1cccs1)c1csc([C@@H]2C[C@H](O)[C@@H](CO)O2)n1	none (no result: SUMO HTRF inh, PHOSPHO1 inh, pCIP destab)
Cc1cc(C2=NNC(=NC3CC3)SC2)c(C)n1Cc1ccco1	none
CCCCN1C(=O)C(CC(=O)NCC2CCCCC2)CC(C(=O)N(CC)CC)=C1C (centres undefined)	none (no result: SUMO HTRF inh, PHOSPHO1 inh, pCIP destab)
COc1ccc2c(c1)C(=O)N1[C@H]3c4cc(Br)ccc4OC[C@@H]3[C@H](c3ccccc3)[C@]1(C)C(=O)N2	NadD inh 30 (no result: SUMO HTRF inh, PHOSPHO1 inh, pCIP destab) | NadD conf inactive
COc1ccc(C(O)c2ncc(-c3ccccc3C)[nH]2)cc1F (centres undefined)	none (no result: SUMO HTRF inh, PHOSPHO1 inh, pCIP destab)
COc1ccc(OC)c(/C=C/C(=O)OCC(=O)Nc2nnc(-c3ccccc3)o2)c1	NadD inh 44 (no result: SUMO HTRF inh, PHOSPHO1 inh, pCIP destab) | NadD conf 60
O=c1[nH]c2cc([N+](=O)[O-])ccc2c2cc(Br)ccc12	NadD inh 38 (no result: SUMO HTRF inh, PHOSPHO1 inh, pCIP destab) | NadD conf inactive
COc1cc(OC)cc(C(=O)N/N=C/c2ccc(OC)c(COc3ccc4ccccc4c3)c2)c1	NadD inh 40 | NadD conf inactive
N=C1S/C(=C\c2ccc(-c3cccc(Cl)c3)o2)C(=O)N1c1nccs1	NadD inh 76 | NadD conf inactive
Oc1ccc(C[C@H]2CNC(=S)N2CC2CCCN2C[C@H](Cc2ccccc2)N2C[C@H](Cc3ccc(O)cc3)N(CCc3ccccc3)C2=S)cc1 (some centres undefined)	NadD inh 53 (no result: SUMO HTRF inh, PHOSPHO1 inh, pCIP destab) | NadD conf 58
CC1(C)CC(=O)C2=C(C1)OC1=C(C(=O)CC(C)(C)C1)C2c1ccccc1Cl	none (no result: SUMO HTRF inh, PHOSPHO1 inh, pCIP destab)
Cc1oc(-c2ccc(F)cc2)cc1-c1nn2c(-c3ccoc3C)nnc2s1	PHOSPHO1 inh 97.8, NadD inh 53.4 | NadD conf inactive
COc1ccccc1N1CCN(S(=O)(=O)CCNC(=O)c2cccs2)CC1	none (no result: SUMO HTRF inh, PHOSPHO1 inh, pCIP destab)
O=C(NC1CCCCCCC1)NC1CCCCC1	none
COc1cc(OC)cc(C(=O)NC(=S)NNC(=O)Cc2cccs2)c1	none
Cc1ccc2oc(-c3cccc(NC(=O)Cc4cccs4)c3)nc2c1	none
COc1ccc(-c2nn(-c3ccccc3)cc2C(=O)NC(=S)NNC(=O)c2ccncc2)cc1	NadD inh 58 | NadD conf inactive
CC(C)COc1ccc(-c2nn(-c3ccccc3)cc2/C=C2/SC(=S)N(CC(=O)O)C2=O)cc1	none
COc1ccc(/C=C2/Sc3ccc(C(=O)NCCN4CCCCCC4)cc3NC2=O)cc1	NadD inh 56 | NadD conf inactive
CC(C)C[C@H]1CN([C@@H](Cc2ccc(O)cc2)CN2CCC[C@H]2CN2C(=O)C(=O)NC[C@@H]2Cc2ccccc2)C(=O)C(=O)N1CC1CCCCCC1	NadD inh 30.3 (no result: SUMO HTRF inh, PHOSPHO1 inh, pCIP destab) | NadD conf inactive
COc1cc(/C=N/n2c(-c3cc(C)[nH]n3)n[nH]c2=S)cc(OC)c1O	none
COc1ccccc1-n1c(=O)c(C#N)c(-c2ccc([N+](=O)[O-])cc2)c2cc(C(=O)c3ccccc3O)cnc21	NadD inh 38 | NadD conf inactive
C=CCn1c(COc2ccc(Cl)cc2)nnc1SCC(=O)Nc1ccc(S(N)(=O)=O)cc1	none
Cc1ccccc1-n1nc2c(c1NC(=O)c1c(-c3ccccc3Cl)noc1C)CSC2	NadD inh 63.2 | NadD conf inactive
CC(C)N1C(=O)C(=O)N(CC(=O)N2c3ccccc3CC2C)C1=O (centres undefined)	none (no result: SUMO HTRF inh, PHOSPHO1 inh, pCIP destab)
Cc1ccccc1-n1c(SCC(=O)N/N=C/C=C/c2ccccc2[N+](=O)[O-])nc2ccccc2c1=O	NadD inh 33 | NadD conf inactive
COc1cc(C#Cc2c(-c3cncn3C)n(C)c3ccc(-c4cnc(N5CCOCC5)nc4)cc23)cc(OC)c1	NadD inh 45 (no result: SUMO HTRF inh, PHOSPHO1 inh, pCIP destab) | NadD conf inactive
O=C1NC(=Nc2ccc(Cl)cc2)/C(=C/c2ccco2)S1	NadD inh 37 | NadD conf inactive
COC(=O)c1ccc2c(=O)[nH]c(CN3c4ccccc4CC3C)nc2c1 (centres undefined)	NadD inh 50 | NadD conf inactive
N#C/C(=C\c1cccc(Oc2ccc(C(F)(F)F)cc2[N+](=O)[O-])c1)c1nc2ccccc2[nH]1	NadD inh 38 | NadD conf inactive
